# Measured values reported in paper PMC7862700, “An all-to-all approach to the identification of sequence-specific readers for epigenetic DNA modifications on cytosine”.
# How the values were obtained:
# Assay in all cases: DAPPL (digital affinity profiling via proximity ligation, sequencing); 10 mM Tris-HCl pH 7.5, 50 mM NaCl, 1 mM DTT, 4% glycerol, room temperature, 30 min; GST-TFs on glutathione beads, 16-mer random dsDNA library, 0.1% formaldehyde crosslink after washing; high values mean tight binding
# FLI1 = target: T1, FLI1 (Homo sapiens, UniProt Q01543 1-452); conditions: protein: recombinant; tags: N-terminal GST; dsDNA, one strand shown
# T1 sequence: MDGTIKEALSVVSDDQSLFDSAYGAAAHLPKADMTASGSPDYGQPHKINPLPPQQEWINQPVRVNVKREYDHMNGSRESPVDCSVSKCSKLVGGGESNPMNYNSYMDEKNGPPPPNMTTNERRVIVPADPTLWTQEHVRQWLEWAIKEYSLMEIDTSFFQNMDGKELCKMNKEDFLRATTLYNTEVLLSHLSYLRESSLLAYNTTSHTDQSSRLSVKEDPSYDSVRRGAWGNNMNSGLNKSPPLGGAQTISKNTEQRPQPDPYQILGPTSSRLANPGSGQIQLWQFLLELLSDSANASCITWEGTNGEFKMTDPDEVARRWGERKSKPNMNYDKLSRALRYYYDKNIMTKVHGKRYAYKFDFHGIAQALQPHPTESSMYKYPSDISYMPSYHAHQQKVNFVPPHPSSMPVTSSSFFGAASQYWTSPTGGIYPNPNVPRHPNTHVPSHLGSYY
# Outline: (§1)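 A tag-only sample was pooled with DNA-barcoded human transcription factors that had been expressed in yeast as GST fusions and captured on glutathione beads. The pools were incubated for 30 min at room temperature with 200 nmole of a random double-stranded 16-mer DNA library in Tris/NaCl/DTT/glycerol buffer, then washed, crosslinked with 0.1% formaldehyde, proximity-ligated (BsaI/T4 ligase, 1 h, 37 °C), PCR-amplified and sequenced on an Illumina NextSeq500. Binding signal is each hexamer's read frequency for a factor divided by its frequency for the tag-only sample.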
# ELK1 = target: T2, ELK1 (Homo sapiens, UniProt P19419 1-428); conditions: protein: recombinant; tags: N-terminal GST; dsDNA, one strand shown
# T2 sequence: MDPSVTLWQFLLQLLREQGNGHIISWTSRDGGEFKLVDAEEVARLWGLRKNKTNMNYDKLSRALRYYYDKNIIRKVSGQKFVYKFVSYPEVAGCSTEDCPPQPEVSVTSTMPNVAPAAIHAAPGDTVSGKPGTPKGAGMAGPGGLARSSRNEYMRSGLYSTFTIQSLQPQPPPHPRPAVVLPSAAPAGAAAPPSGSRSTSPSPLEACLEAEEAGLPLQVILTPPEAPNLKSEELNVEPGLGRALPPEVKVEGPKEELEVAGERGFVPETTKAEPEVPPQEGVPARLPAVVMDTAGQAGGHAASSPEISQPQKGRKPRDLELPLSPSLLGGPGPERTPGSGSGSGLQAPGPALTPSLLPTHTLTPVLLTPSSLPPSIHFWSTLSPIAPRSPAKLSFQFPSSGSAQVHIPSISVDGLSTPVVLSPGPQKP
# Outline: as §1
# GABPA = target: T3, GABPA (Homo sapiens, UniProt Q06546 1-454); conditions: protein: recombinant; tags: N-terminal GST; dsDNA, one strand shown
# T3 sequence: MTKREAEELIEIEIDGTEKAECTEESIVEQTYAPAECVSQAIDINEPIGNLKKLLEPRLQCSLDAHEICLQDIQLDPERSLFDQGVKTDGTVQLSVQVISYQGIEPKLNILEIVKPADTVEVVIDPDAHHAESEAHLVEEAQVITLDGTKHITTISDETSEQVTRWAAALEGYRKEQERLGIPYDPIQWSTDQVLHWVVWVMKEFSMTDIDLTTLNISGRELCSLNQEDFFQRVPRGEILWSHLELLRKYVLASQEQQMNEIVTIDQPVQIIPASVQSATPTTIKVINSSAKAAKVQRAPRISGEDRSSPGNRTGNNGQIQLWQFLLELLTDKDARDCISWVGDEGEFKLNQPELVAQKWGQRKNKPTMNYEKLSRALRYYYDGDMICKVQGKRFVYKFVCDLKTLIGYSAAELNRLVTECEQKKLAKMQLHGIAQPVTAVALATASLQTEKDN
# Outline: as §1
# ERG = target: T4, ERG (Homo sapiens, UniProt P11308 1-479); conditions: protein: recombinant; tags: N-terminal GST; dsDNA, one strand shown
# T4 sequence: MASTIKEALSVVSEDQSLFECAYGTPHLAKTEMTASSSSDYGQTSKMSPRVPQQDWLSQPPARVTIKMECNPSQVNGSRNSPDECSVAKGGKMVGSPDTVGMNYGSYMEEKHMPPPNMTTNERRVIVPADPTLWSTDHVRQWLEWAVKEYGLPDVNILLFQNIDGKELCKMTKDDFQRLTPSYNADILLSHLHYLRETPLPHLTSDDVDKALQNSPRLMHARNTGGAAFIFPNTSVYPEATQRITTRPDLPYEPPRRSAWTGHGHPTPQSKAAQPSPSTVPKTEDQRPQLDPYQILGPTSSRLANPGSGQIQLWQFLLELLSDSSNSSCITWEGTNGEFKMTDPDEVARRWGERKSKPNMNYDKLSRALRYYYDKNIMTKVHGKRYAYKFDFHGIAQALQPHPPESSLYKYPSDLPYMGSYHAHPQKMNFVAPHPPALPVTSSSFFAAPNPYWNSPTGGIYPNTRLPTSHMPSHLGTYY
# Outline: as §1
# ELF1 = ELF1 (Homo sapiens, UniProt P32519 1-619); conditions: protein: recombinant; tags: N-terminal GST; dsDNA, one strand shown
# Outline: as §1
# EHF = target: T5, EHF (Homo sapiens, UniProt Q9NZC4 1-300); conditions: protein: recombinant; tags: N-terminal GST; dsDNA, one strand shown
# T5 sequence: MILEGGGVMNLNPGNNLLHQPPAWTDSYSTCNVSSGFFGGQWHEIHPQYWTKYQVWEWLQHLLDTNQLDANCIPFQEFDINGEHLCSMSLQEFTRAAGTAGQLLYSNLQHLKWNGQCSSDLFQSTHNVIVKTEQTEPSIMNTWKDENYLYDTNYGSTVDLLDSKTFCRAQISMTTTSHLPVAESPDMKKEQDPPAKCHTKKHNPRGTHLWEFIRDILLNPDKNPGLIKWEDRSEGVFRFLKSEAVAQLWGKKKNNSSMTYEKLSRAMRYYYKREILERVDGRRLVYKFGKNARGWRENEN
# Outline: as §1
# SPI1 = SPI1 (Homo sapiens, UniProt P17947 1-270); conditions: protein: recombinant; tags: N-terminal GST; dsDNA, one strand shown
# Outline: as §1
# SPIB = SPIB (Homo sapiens, UniProt Q01892 1-262); conditions: protein: recombinant; tags: N-terminal GST; dsDNA, one strand shown
# Outline: as §1
# ELK3 = target: T6, ELK3 (Homo sapiens, UniProt P41970 1-407); conditions: protein: recombinant; tags: N-terminal GST; dsDNA, one strand shown
# T6 sequence: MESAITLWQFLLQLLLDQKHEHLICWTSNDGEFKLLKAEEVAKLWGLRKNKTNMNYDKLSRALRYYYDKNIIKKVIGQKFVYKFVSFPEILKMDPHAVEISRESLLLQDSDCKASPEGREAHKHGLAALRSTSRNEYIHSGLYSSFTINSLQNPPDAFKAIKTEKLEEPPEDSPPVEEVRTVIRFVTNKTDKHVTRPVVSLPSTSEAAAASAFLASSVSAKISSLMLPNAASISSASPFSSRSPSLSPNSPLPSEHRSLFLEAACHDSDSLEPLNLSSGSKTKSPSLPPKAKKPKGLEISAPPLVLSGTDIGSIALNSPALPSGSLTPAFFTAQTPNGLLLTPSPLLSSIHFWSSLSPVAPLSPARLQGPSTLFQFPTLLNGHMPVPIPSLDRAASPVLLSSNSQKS
# Outline: as §1
# FEV = target: T7, FEV (Homo sapiens, UniProt Q99581 1-238); conditions: protein: recombinant; tags: N-terminal GST; dsDNA, one strand shown
# T7 sequence: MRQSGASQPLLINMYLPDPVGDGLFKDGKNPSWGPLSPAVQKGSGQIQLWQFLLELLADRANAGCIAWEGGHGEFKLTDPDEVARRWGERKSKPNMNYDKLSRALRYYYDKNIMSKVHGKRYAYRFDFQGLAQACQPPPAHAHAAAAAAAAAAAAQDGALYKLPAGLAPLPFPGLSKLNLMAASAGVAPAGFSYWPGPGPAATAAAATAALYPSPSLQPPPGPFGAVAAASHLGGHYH
# Outline: as §1
# ETV5 = ETV5 (Homo sapiens, UniProt P41161 1-510); conditions: protein: recombinant; tags: N-terminal GST; dsDNA, one strand shown
# Outline: as §1
# HSF1 = HSF1 (Homo sapiens, UniProt Q00613 1-529); conditions: protein: recombinant; tags: N-terminal GST; chain copies: 3; dsDNA, one strand shown
# Outline: as §1
# SPIC = target: T8, SPIC (Homo sapiens, UniProt Q8N5J4 1-248); conditions: protein: recombinant; tags: N-terminal GST; dsDNA, one strand shown
# T8 sequence: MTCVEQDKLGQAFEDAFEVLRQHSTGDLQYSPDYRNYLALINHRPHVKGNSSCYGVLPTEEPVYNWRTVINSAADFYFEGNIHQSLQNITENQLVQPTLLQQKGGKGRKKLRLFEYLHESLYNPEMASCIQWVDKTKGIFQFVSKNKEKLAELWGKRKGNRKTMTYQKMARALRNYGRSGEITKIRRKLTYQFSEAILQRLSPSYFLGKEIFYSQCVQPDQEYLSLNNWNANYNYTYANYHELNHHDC
# Outline: as §1
# ELF4 = ELF4 (Homo sapiens, UniProt Q99607 1-663); conditions: protein: recombinant; tags: N-terminal GST; dsDNA, one strand shown
# Outline: as §1
# ELK4 = target: T9, ELK4 (Homo sapiens, UniProt P28324-2 1-405); conditions: protein: recombinant; tags: N-terminal GST; dsDNA, one strand shown
# T9 sequence: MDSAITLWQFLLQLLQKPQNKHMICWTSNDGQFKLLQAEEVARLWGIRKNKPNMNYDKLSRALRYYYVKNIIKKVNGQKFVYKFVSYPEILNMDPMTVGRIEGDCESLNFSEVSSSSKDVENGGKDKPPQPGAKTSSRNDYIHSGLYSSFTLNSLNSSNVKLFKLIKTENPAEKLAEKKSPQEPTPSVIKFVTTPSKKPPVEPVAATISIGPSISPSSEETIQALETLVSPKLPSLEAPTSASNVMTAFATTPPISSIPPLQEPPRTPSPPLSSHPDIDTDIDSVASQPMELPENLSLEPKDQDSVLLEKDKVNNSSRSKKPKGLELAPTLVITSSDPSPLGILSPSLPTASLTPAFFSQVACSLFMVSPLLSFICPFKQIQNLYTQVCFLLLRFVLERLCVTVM
# Outline: as §1
# ETV2 = target: T10, ETV2 (Homo sapiens, UniProt O00321 1-342); conditions: protein: recombinant; tags: N-terminal GST; dsDNA, one strand shown
# T10 sequence: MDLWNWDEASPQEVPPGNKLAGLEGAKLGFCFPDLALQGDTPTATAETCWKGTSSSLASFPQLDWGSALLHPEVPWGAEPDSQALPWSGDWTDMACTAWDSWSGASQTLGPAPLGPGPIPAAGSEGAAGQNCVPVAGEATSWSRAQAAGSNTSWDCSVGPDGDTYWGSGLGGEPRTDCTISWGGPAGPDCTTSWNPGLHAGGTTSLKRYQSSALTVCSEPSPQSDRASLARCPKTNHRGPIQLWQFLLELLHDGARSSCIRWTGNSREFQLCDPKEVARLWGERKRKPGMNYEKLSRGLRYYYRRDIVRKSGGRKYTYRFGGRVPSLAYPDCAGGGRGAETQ
# Outline: as §1
# ELF3 = target: T11, ELF3 (Homo sapiens, UniProt P78545 1-371); conditions: protein: recombinant; tags: N-terminal GST; dsDNA, one strand shown
# T11 sequence: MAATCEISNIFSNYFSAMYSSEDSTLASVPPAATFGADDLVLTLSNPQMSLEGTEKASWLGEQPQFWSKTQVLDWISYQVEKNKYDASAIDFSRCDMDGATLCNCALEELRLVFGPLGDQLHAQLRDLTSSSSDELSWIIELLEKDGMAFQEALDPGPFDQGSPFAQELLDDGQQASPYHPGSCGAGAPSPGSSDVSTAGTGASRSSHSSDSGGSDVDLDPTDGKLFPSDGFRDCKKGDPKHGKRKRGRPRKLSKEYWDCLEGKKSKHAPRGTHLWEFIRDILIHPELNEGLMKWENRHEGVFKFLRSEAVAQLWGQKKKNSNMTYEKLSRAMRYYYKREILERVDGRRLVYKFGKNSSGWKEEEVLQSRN
# Outline: as §1
# CRX = CRX (Homo sapiens, UniProt O43186 1-299); conditions: protein: recombinant; tags: N-terminal GST; dsDNA, one strand shown
# Outline: as §1
# ETV1 = ETV1 (Homo sapiens, UniProt P50549 1-477); conditions: protein: recombinant; tags: N-terminal GST; dsDNA, one strand shown
# Outline: as §1
# ELF1, sequence (P32519 whole entry): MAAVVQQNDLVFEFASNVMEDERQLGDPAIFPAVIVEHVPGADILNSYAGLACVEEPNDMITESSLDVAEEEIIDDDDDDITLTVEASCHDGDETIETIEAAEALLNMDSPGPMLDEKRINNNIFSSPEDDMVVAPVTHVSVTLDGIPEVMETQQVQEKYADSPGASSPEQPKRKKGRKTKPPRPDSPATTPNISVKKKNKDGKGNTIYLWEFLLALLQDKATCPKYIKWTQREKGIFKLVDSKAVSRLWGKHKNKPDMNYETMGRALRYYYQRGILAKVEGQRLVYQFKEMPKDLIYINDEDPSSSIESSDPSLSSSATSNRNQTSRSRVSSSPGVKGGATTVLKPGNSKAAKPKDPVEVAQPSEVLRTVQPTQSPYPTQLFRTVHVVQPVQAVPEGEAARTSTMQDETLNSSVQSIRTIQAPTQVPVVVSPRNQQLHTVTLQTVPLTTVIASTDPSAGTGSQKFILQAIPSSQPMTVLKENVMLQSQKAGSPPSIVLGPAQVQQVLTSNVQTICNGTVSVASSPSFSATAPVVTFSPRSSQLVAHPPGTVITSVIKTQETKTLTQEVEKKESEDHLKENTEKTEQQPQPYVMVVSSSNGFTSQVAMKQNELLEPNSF
# ELF4, sequence (Q99607 whole entry): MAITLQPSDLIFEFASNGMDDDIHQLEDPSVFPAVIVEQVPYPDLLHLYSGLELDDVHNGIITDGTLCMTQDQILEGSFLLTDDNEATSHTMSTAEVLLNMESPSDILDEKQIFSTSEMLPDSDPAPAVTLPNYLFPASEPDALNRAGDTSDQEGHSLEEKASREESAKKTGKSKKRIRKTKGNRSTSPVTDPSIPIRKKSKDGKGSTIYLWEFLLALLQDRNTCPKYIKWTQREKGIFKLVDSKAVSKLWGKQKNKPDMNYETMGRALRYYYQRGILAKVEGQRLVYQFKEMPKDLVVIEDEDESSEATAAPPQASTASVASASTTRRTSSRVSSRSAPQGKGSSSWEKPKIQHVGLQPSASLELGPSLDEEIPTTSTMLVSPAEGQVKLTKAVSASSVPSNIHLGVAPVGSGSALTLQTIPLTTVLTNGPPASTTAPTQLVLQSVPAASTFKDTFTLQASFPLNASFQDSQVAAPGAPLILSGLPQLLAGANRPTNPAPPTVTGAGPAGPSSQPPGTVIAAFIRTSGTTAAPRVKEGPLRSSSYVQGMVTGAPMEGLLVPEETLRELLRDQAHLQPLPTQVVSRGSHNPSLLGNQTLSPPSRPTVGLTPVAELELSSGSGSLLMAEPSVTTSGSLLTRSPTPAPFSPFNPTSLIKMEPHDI
# HSF1, sequence (Q00613 whole entry): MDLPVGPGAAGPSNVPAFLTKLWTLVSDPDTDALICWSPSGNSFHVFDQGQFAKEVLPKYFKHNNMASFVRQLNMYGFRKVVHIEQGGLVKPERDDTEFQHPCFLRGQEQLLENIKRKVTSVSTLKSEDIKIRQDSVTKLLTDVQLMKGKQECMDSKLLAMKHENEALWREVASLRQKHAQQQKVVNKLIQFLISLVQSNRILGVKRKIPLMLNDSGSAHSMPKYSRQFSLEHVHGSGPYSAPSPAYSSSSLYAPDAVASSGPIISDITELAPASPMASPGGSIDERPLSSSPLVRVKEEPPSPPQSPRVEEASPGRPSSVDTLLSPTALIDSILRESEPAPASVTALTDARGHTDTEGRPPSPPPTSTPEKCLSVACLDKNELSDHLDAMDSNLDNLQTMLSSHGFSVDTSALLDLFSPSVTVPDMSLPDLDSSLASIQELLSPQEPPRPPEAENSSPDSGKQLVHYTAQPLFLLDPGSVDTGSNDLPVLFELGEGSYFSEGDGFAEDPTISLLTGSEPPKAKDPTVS
# SPIB, sequence (Q01892 whole entry): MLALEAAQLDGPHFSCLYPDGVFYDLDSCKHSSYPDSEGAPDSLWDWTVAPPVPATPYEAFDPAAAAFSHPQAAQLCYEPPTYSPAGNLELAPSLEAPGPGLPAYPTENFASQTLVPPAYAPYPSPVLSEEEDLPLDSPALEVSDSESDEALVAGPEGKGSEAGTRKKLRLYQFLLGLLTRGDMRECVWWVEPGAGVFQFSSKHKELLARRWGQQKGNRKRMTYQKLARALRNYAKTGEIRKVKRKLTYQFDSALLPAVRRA
# ETV1, sequence (P50549 whole entry): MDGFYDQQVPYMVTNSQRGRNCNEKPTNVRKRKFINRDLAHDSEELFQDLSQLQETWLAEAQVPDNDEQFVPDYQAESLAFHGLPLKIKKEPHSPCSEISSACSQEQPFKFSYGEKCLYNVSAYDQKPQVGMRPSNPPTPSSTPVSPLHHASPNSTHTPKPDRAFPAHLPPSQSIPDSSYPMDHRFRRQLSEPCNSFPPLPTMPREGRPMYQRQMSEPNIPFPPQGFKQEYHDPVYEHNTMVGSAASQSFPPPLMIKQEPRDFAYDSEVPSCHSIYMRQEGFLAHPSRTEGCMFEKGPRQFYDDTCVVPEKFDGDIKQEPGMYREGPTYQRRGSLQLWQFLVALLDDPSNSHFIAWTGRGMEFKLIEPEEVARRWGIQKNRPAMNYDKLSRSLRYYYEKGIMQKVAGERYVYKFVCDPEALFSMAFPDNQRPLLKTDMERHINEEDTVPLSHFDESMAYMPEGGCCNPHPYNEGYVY
# CRX, sequence (O43186 whole entry): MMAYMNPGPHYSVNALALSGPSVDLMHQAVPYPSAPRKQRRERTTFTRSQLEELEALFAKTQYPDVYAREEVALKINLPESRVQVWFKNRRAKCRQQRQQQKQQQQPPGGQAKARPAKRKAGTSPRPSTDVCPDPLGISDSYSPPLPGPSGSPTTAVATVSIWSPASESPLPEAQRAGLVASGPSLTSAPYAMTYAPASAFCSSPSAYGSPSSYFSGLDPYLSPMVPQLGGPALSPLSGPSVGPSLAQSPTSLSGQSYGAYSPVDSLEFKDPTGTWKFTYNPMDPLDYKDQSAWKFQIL
# ETV5, sequence (P41161 whole entry): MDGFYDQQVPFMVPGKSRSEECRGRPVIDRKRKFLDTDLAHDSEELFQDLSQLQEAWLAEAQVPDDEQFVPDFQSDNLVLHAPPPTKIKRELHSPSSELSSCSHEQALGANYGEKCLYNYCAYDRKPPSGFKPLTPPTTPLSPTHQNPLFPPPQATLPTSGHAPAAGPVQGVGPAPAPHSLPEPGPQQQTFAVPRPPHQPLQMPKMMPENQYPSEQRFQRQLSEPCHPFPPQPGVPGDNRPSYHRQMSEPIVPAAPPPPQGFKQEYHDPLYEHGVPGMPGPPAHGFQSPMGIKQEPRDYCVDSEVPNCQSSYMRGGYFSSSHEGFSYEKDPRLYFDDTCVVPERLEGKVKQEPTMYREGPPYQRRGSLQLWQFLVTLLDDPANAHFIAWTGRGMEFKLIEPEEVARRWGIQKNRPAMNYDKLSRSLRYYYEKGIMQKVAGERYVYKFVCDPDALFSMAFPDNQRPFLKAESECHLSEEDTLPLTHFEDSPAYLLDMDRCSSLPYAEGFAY
sequence,measurement,setting,value
TAAGAA,binding signal,FLI1,"1.09 fold enrichment (6-mer frequency, TF over GST control)"
same,binding signal,ELK1,"1.1 fold enrichment (6-mer frequency, TF over GST control)"
same,binding signal,GABPA,"1.15 fold enrichment (6-mer frequency, TF over GST control)"
same,binding signal,ERG,"1.05 fold enrichment (6-mer frequency, TF over GST control)"
same,binding signal,ELF1,"1.04 fold enrichment (6-mer frequency, TF over GST control)"
same,binding signal,EHF,"1.04 fold enrichment (6-mer frequency, TF over GST control)"
same,binding signal,SPI1,"1.12 fold enrichment (6-mer frequency, TF over GST control)"
same,binding signal,SPIB,"1.04 fold enrichment (6-mer frequency, TF over GST control)"
same,binding signal,ELK3,"1.15 fold enrichment (6-mer frequency, TF over GST control)"
same,binding signal,FEV,"1.05 fold enrichment (6-mer frequency, TF over GST control)"
same,binding signal,ETV5,"1.1 fold enrichment (6-mer frequency, TF over GST control)"
same,binding signal,HSF1,"1.77 fold enrichment (6-mer frequency, TF over GST control)"
same,binding signal,SPIC,"1.21 fold enrichment (6-mer frequency, TF over GST control)"
same,binding signal,ELF4,"1.13 fold enrichment (6-mer frequency, TF over GST control)"
same,binding signal,ELK4,"1.09 fold enrichment (6-mer frequency, TF over GST control)"
same,binding signal,ETV2,"1.2 fold enrichment (6-mer frequency, TF over GST control)"
same,binding signal,ELF3,"1.02 fold enrichment (6-mer frequency, TF over GST control)"
same,binding signal,CRX,"1.96 fold enrichment (6-mer frequency, TF over GST control)"
same,binding signal,ETV1,"1.13 fold enrichment (6-mer frequency, TF over GST control)"
